High-throughput results as filed in PubChem BioAssay.
TDP1 block: blocks human tyrosyl-DNA phosphodiesterase 1; Q9NUW8; recombinant TDP1, AlphaScreen DNA substrate cleavage; Potency, µM (highest dose often 130 µM), for the others: top-dose activity change, negative = inhibition, usual class: inhibitors; actives 0.28% (n = 350,000); also: % is scaled to controls: 0 for no effect and ±100 for the full control effect; nearly all actives have a fitted effect of over 40% in size
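Tdp1 1 nM final; 15 min RT w/ cpd; substrate 15 nM, 5 min; beads 10 ug/ml, 10 min; AlphaScreen read. Neg ctrl: no enzyme.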
TDP1 cell noCPT: qHTS for Inhibitors of human tyrosyl-DNA phosphodiesterase 1 (TDP1): qHTS in cells in absence of CPT. DT40 Tdp1-/- hTDP1 cells, no CPT, ATP luminescence, 48 h. Potency, µM (series often up to 46.2 µM), inactives show at the top dose activity change, negative = growth inhibition, hits mostly inhibitors. actives 15% (n = 420,000). AID 686978, 2013; also: % is scaled to controls: 0 for no effect and ±100 for the full control effect; nearly all actives have a fitted effect of over 55% in size
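DT40 Tdp1-/-;hTDP1 cells, no CPT (DMSO vehicle only), 400 cells/well; compounds pin-transferred; ≥48 hr, 37 °C; CellTiter-Glo 30 min RT dark, luminescence read.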
DT40 TDP1 CPT: growth inhibition of DT40 Tdp1-/-;hTDP1 cells with camptothecin (screen for TDP1 inhibitors); Potency, µM (titrated, usually from 46.2 µM), inactives show at the top dose activity change, negative = growth inhibition, hits mostly inhibitors; chicken DT40 Tdp1-/-;hTDP1 cells + 20 nM CPT, ATP luminescence, 48 h; actives 12% (n = 420,000); AID 686979; also: % is scaled to controls: 0 for no effect and ±100 for the full control effect; nearly all actives have a fitted effect of over 55% in size
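Chicken DT40 Tdp1-/- cells complemented with human TDP1, 400 cells/well, exposed to compounds plus 20 nM camptothecin for at least 48 h at 37 C; viability read as ATP content by CellTiter-Glo luminescence.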
ClpP mod: qHTS Assay for Activators of ClpP. ATP-dependent Clp protease proteolytic subunit (Bacillus subtilis (strain 168)), P80244. purified B. subtilis ClpP, FRET peptide cleavage, 20 min. actives 1.9% (n = 340,000). Potency, µM (titrated, usually from 57.5 µM), for the others: at the top dose activity change, negative = active; active = well fitted falling curve with a large enough effect; inconclusive = small, poorly fitted or top-dose-only effect; inactive = no such curve, though single readings can be large or run the other way; also: the source files actives as falling curves though it sought activators and does not explain the sign; nearly all actives have a fitted effect of over 65% in size
Target sequence (P80244 whole entry, looked up): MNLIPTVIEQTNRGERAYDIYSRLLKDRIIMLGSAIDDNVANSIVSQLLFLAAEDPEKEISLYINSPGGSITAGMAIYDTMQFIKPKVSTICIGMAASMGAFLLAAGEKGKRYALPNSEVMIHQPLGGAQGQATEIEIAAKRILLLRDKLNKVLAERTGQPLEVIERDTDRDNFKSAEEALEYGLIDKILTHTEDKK
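FRET quenching reversal measured ClpP activation: 10 microg/mL B. subtilis ClpP at pH 8 with the FRET-FV decapeptide, read at 430 nm after 320 nm excitation. The 20-min minus 0-min signal was scaled between DMSO/no-enzyme wells and ADEP (5.8 microM final).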
An asterisk follows results filed as active; ? = inconclusive; . = not tested or not shown; [ ] = another dose, or the depositor's remark. Most compounds without a hit are left out; they make up all but 17% or so of the library. Unless noted, calls follow the shape of the dose curve; as a rule, active = well fitted curve in the direction sought with a large enough effect; inconclusive = small, poorly fitted or top-dose-only effect, or another doubt; inactive = no such curve, though single readings can be large; an effect the other way counts as inactive or inconclusive. Potency is read from the fitted curve at half-maximal effect.

SMILES	TDP1 block	TDP1 cell noCPT	DT40 TDP1 CPT	ClpP mod
N#C[C@H](Cc1ccc(O)cc1)c1ccc(O)cc1	11%	?	-12%	.
Cc1ccc2ccccc2[n+]1CCCS(=O)(=O)[O-]	2%	-6%	-18%	?
Brc1ccc(-c2cnc(-c3cccs3)o2)cc1	.	-15%	5%	32µM*
CSc1ccc(-c2cc(=O)c3ccccc3o2)cc1	-5%	?	?	10µM*
CCC1=NN2C(=N)/C(=C/c3cc(C)n(Cc4ccccc4)c3C)C(=O)N=C2S1	6%	1%	1%	25µM*
COc1cc([C@@H]2CC=C(C(=O)O)CN2S(=O)(=O)c2ccc(C)cc2)cc(OC)c1OC	-2%	-1%	4%	-2%
CC1CCc2cc(F)ccc2N1C(=O)c1ccncc1 (configuration not stated)	4%	-5%	-3%	186%
COc1ccc(C(=O)COc2ccccc2C(=O)Nc2ccccc2)cc1	0%	18µM*	12µM*	-8%
Cc1cccc(NC(=O)c2ccc3oc(=O)c(S(=O)(=O)c4ccc(F)cc4)cc3c2)c1C	9%	?	-13%	0%
O=C(O)c1ccc(Oc2ccccc2)o1	0%	3%	17%	1%
COc1ccc(OC)c(CNc2ccc([N+](=O)[O-])cc2C)c1	8%	0%	6%	.
O=C(/C=C/c1ccccc1)N(c1ccccn1)C1CCCCC1	3%	?	?	-5%
Cc1ccc(S(=O)(=O)c2nc(-c3ccccc3F)oc2N2CCCCC2)cc1	.	15µM*	?	?
CCOc1ccccc1NC(=O)c1cc2c(=O)[nH]c3ccccc3c2s1	-2%	7%	-27%	-12%
N#Cc1sc2nc3c(c(-c4ccco4)c2c1N)CCCC3	-2%	23µM*	?	-1%
COCCCNC(=O)CCc1c(C)nc2c(c(C)nn2-c2ccccc2)c1C	.	-13%	-18%	4%
COc1cccc2[nH]c3c(N4CCC5(CC4)OCCO5)ncnc3c12	4%	23µM*	?	4%
Cc1nc(-c2cccc(F)c2)sc1CCNC(=O)Cc1ccc(F)cc1	3%	?	?	4%
O=C(NCc1cccnc1)NC1(C(F)(F)F)Oc2ccc(Cl)cc2O1 (configuration not stated)	-4%	12µM*	10µM*	2%
CCc1nn(C(CC)C(=O)NCc2ccc(OC)c(OC)c2)c(=O)c2cc3oc(C)cc3n12 (configuration not stated)	3%	9.2µM*	16µM*	-8%
NC(=O)Nc1cccc2ccccc12	5%	2%	11%	0%
COc1ccc(-c2noc(N3CCCC(C(=O)Nc4ccc(C(C)=O)cc4)C3)n2)cc1 (configuration not stated)	3%	?	?	1%
CN(C)c1ccc(NC(=O)c2ccc(COc3cccc(Cl)c3)o2)cc1	10%	?	21µM*	1%
O=C(COC(=O)COc1ccc(Cl)cc1Cl)NC1CCS(=O)(=O)C1 (configuration not stated)	0%	4%	8%	-1%
Cc1ccc(C)c(N2CCN(S(=O)(=O)c3cn(C)c(C)n3)CC2)c1	3%	?	?	-7%
SMILES	TDP1 block	TDP1 cell noCPT	DT40 TDP1 CPT	ClpP mod
COc1cc(NC2c3ccccc3C(=O)N2Cc2ccccc2)cc(OC)c1OC (configuration not stated)	2%	?	?	.
COc1ccc(NC(=O)c2sc3nc(-c4cccnc4)ccc3c2N)cc1	.	-20%	9%	.
CC(=O)N/C(=C\c1ccccc1)C(=O)OC/C=C/c1ccccc1	1%	17%	-9%	1%
COc1ccc(Cc2c(-c3ccc(C)cc3)nc3ccc(Cl)cn23)c(C)c1	.	23µM*	23µM*	?
CC(=O)c1ccc(OC(C)C)c(CSC(=N)N)c1	0%	?	23µM*	-1%
COc1ccc(C[C@@H]2c3cc(OC)c(OC)cc3CC[N@+]2(C)CCC(=O)OCCCCCOC(=O)CC[N@@+]2(C)CCc3cc(OC)c(OC)cc3[C@H]2Cc2ccc(OC)c(OC)c2)cc1OC	12%[21 µM]	.	.	.
CCn1c(O)c(/C=C2\C=Nc3ccccc32)sc1=Nc1ccc(C)cc1	5%	?	?	0%
CCO[C@H]1OC(C(=O)NCc2ccccc2)=C[C@@H](C2CCCCC2)[C@@H]1CCCO	5%	16µM*	18µM*	1%
CC1(C(=O)N/N=C/c2ccc([N+](=O)[O-])o2)CC1(Br)Br (configuration not stated)	5%	10µM*	13µM*	-5%
COCCN(C(=S)Nc1ccc(C)cc1)C(C)c1cccnc1 (configuration not stated)	7%	-1%	3%	.
CCc1ccc2[nH]c(=O)c(CN(Cc3ccc(F)cc3)C(c3nnnn3CCN3CCOCC3)C(C)C)cc2c1 (configuration not stated)	0%	?	?	-10%
Cc1cccc(Sc2ccc([N+](=O)[O-])cc2[N+](=O)[O-])n1	0%	3.3µM*	3.3µM*	.
O=C(c1ccc(C23CC4CC(CC(C4)C2)C3)o1)N1CCOCC1	1%	23µM*	?	1%
Cc1cc(C)c2c(CN3CCN(Cc4ccccc4)CC3)cc(=O)oc2c1C	.	?	?	-2%
COC(=O)c1ccc(C2Nc3c(C)cccc3-c3cc(C)nn32)cc1 (configuration not stated)	5%	16µM*	?	-2%
OC(CNCc1ccccc1F)(c1ccc(F)cc1)c1ccc(F)cc1	3%	?	-20%	.
Cn1cc(Br)c(C(=O)NNC(=O)Nc2ccccc2C(F)(F)F)n1	5%	-17%	5%	-2%
C(=NNc1ccc2ccccc2n1)c1ccccn1	.	1µM*	1.6µM*	0%
c1ccc(Nc2nc(NCCN3CCOCC3)nc(Nc3ccccc3)n2)cc1	.	?	?	1%
COc1cc(OC)nc(Nc2nc(C(N)Cc3ccc(Cl)cc3)cs2)n1 (configuration not stated)	.	15µM*	23µM*	-6%
COC(=O)/C=C/c1ccc(C(=O)NCC(=O)N[C@@H](CCC(=O)OC)C(=O)N[C@@H](CC(C)C)C(N)=O)cc1	8%	2%	-8%	.
O=C(NCc1ccccc1)C(=O)NCC1CCCN1S(=O)(=O)c1cccs1 (configuration not stated)	2%	-1%	3%	-1%
O=C(NCc1ccccc1)c1ccc(CSc2nc3cccnc3n2Cc2cccc(F)c2)cc1	5%	10µM*	13µM*	4%
COc1cc2c(cc1OC)C(O)C(O)(CO)C(C(=O)O)C2c1cc(OC)c(OC)c(OC)c1 (configuration not stated)	.	-5%	-1%	.
COc1ccc(-c2ccc(C(=O)NCc3ccco3)c3occc23)c(C)c1	.	?	?	4%
